Assay results from PubChem BioAssay AID1347146 (National Center for Advancing Translational Sciences (NCATS), 2019).
Results filed as inconclusive are left out. A call without a number means that no potency is given here. Calls of active or inactive are those of the source. The call rests on the fitted dose curve; in most records, active means well fitted inhibition curve with a large enough effect; inconclusive means small, poorly fitted or top-dose-only effect; inactive means no such curve, though single readings can be large or run the other way.
Potency means the concentration at half of the fitted maximal effect.

What follows are compounds tested against Nicotinamide N-methyltransferase (Homo sapiens) (UniProt P40261) (assay: qHTS Assay for Inhibitors of N-terminal methyltransferase 1 (NTMT1): NNMT MTaseGlo counterscreen assay). Details: NNMT enzyme, MTase-Glo luminescence counterscreen; series mostly up to 57.1 µM.
Nicotinamide N-methyltransferase (Homo sapiens), sequence (P40261 whole entry, looked up): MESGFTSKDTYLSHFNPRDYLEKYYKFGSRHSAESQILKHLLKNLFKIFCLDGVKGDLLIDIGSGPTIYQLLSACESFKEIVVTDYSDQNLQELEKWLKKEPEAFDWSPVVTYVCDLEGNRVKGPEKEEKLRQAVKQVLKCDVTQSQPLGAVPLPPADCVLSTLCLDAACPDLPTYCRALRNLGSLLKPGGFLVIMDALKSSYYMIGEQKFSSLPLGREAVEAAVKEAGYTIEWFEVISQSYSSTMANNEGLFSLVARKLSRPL
Description: Assay Submitter (PI): Rong Huang Ph.D, Purdue University, West Lafayette, IN 47907
The N-terminal methytransferase 1 is the first methyltransferase that methylates protein alpha-N-amines and plays an important role in regulating cell mitosis, chromatin interactions and DNA repair. It is observed to be over-expressed in various cancer patient tissues like malignant melanoma and colorectal cancer tissues. Knockdown of NTMT1 in cancer cells causes cell mitotic defects and enhances sensitivity to DNA damaging chemotherapeutics. […] These critical cellular processes in which NTMT1 is implicated, coupled with emerging links to cellular dysfunction, strengthen the inference that NTMT1 is a compelling novel anticancer target. Progress have been made in understanding the molecular properties of NTMT1 and the biological consequences of protein alpha-N-terminal methylation, but there are no specific small molecule probes available for NTMT1 to fully characterize its MTase activity. To address this unmet need, a panel of assay is created and established to enable quantitative high-throughput screening (qHTS) for novel, potent, and selective small molecule NTMT1 inhibitors. Two orthogonal qHTS that use different reagents (ThioGlo vs. MTaseGlo) are developed for primary robotic screening against the NCATS chemical library of more than 400,000 small molecules. Identified inhibitors are reacquired, validated, and further characterized.
MTaseGlo Assay is a luminescence screen that measure the activity of methyltransferases based on the reaction product S-adenosyl homocysteine (SAH). The substrate SAM is converted to SAH upon enzyme activation. MTase-Glo reagent and detection solution convert SAH to ATP and measure the light from the luciferase reaction. Nicotinamide N-methyltransferase (NNMT) is a cystolic enzyme that catalyzes the transfer of a methyl group from the co-factor SAM onto the substrate, nicotinamide (NA) to form 1-methyl-nicotinamide (MNA) and SAH. NNMT MTaseGlo assay is used as a counterscreen to evaluate selectivity of identified inhibitors.
Early Translation Branch (ETB)
National Center for Advancing Translational Sciences (NCATS)
National Institute of Health (NIH)
NNMT enzyme, SAM, NA, and control is provided by the Huang laboratory.
In brief, 3 µL of enzyme mixture (final concentrations of 125 nM and 100 µM for NNMT and SAM, respectively) into all wells of a 1,536-well solid-bottom white plate (Greiner Bio One, Monroe, NC). 23 nL of DMSO or compound (final concentration range 234 nM to 143 microM) was transferred via Wako Pin-tool (Wako Automation, Richmond, VA) and incubated (RT) for ~15 minutes. Next, 1 µL of substrate (final concentration 1 µM NA) or buffer was dispensed, and the reaction proceeded for 30 minutes (RT, protected from light) followed by a 1 microL addition of [5X] MTase-Glo Reagent(R). Samples were incubated (RT, protected from light) for 30 minutes to allow for SAH to be converted to ADP, followed by a 5 microL addition of [1X] MTase-Glo Detection Solution(R) to allow for ADP to be converted to ATP, which was then detected with a luciferase reaction. Samples were centrifuged for 15 seconds at 1,000 RPM's, followed by a RT incubation for 30 minutes. Plates were then read using Luminescence optics on a ViewLux detector. Data were normalized to no-enzyme (0% activity) and no-inhibitor (DMSO; 100%) controls, and the resulting percent inhibition data were fitted to a 4-parameter Hill equation using Graphpad Prism.
With `Ic1ccccc1CNC1C2CCN(CC2)C1C(c1ccccc1)c1ccccc1` (stereo not given) the Potency was “inactive”. With `O=[N+]([O-])c1cc(O)c(O)c([N+](=O)[O-])c1` the Potency was “inactive”. `COc1ccc2c(c[n+](C)c3c4cc5c(cc4ccc23)OCO5)c1OC` was tested, and the Potency was 12.6 µM (active). With `O=[N+]([O-])c1ccc2nc(N3CCNCC3)ccc2c1` the Potency was “inactive”. In the case of `COC[C@H]1OC(=O)c2coc3c2[C@@]1(C)C1=C(C3=O)C2CCC(=O)[C@@]2(C)C[C@H]1OC(C)=O` (stereo not given in full), the Potency is reported as “inactive”. `CC(N)Cc1c[nH]c2ccc(O)cc12` (stereo not given) was tested, and the Potency was “inactive”. `CCn1cnc2c(Nc3cccc(Cl)c3)nc(N[C@@H]3CCCC[C@@H]3N)nc21` was tested, and the Potency was “inactive”. In the case of `NCC(O)c1cc(O)c(O)cc1F` (stereo not given), the Potency is reported as “inactive”. `NC1CCc2cc(O)c(O)cc2C1` (stereo not given) was tested, and the Potency was “inactive”. For `O=C1CC[C@@]2(O)C3Cc4ccc(O)c5c4C2(CCN3CC2CC2)[C@H]1O5` (stereo not given in full), the Potency was “inactive”. With `CC(N)[C@H](O)c1ccc(O)c(O)c1` (stereo not given in full) the Potency was “inactive”. In the case of `NC(N)=Nc1ccc2[nH]c3c(c2c1)C[C@@]1(O)[C@H]2Cc4ccc(O)c5c4[C@@]1(CCN2CC1CC1)[C@H]3O5`, the Potency is reported as “inactive”. In the case of `C[N+]1(C)C2CCC1CC(OC(=O)c1c[nH]c3ccccc13)C2` (stereo not given), the Potency is reported as “inactive”. In the case of `C[N+]1(C)CCN(c2ccccc2)CC1`, the Potency is reported as “inactive”. For `CNCCc1c[nH]c2ccc(O)cc12`, the Potency was “inactive”. With `CC(=O)c1c(O)c(C)c(O)c(Cc2c(O)c3c(c(C(=O)/C=C/c4ccccc4)c2O)OC(C)(C)C=C3)c1O` the Potency was “inactive”. With `CC(C)=CCOc1c2occc2cc2ccc(=O)oc12` the Potency was “inactive”. `Clc1ccc(N2CC3CCC(C2)N3)nn1` was tested, and the Potency was “inactive”. `NC(=O)CI` was tested, and the Potency was “inactive”. With `CCCN(CCC)[C@H]1CCc2c(F)ccc(O)c2C1` the Potency was “inactive”. For `C[N+](C)(C)CC#CCN1CCCC1=O`, the Potency was “inactive”. `N#CC(C#N)=Cc1ccc(O)c(O)c1` was tested, and the Potency was “inactive”. For `CC(C)(C)c1cc(C=C(C#N)C#N)cc(C(C)(C)C)c1O`, the Potency was “inactive”. `c1ccc(CCCN2CCN(CCOC(c3ccccc3)c3ccccc3)CC2)cc1` was tested, and the Potency was “inactive”. In the case of `CN[C@@H]1C[C@@H](c2ccc(Cl)c(Cl)c2)c2ccccc21`, the Potency is reported as “inactive”.
